For two molecules, outcome results are on record in PubChem BioAssay AID2283125 (EPA ToxCast).

Records with an inconclusive call do not appear. Calls of active or inactive are those of the source. Rule for the calls: active = hit-call score of the fitted dose curve at least 0.9, where 1 is the maximum; inconclusive = response in the unintended direction; inactive = score below 0.9.

The target of this assay is Tyrosine-protein kinase ABL1 (Homo sapiens) (UniProt P00519). The assay can be described thus: NVS_ENZ_hAbl: NovaScreen (NVS) Enzymatic Assay for human ABL proto-oncogene 1, non-receptor tyrosine kinase. The method, then:
NVS_ENZ_hAbl is a biochemical, single-readout assay that uses extracted gene-proteins in a cell-free assay. Measurements were taken 1 hour after chemical dosing in a 96-well plate.NVS_ENZ_hAbl is one of one assay component(s) measured or calculated from the NVS_ENZ_hAbl assay. It is designed to make measurements of enzyme activity, a form of enzyme reporter, as detected with fluorescence intensity signals by Fluorescence and electrophoretic mobility shift technology.Data from the assay component NVS_ENZ_hAbl was analyzed into 1 assay endpoint. This assay endpoint, NVS_ENZ_hAbl, was analyzed in the positive analysis fitting direction relative to DMSO as the negative control and baseline of activity. Using a type of enzyme reporter, loss-of-signal activity can be used to understand changes in the enzymatic activity as they relate to the gene ABL1. Furthermore, this assay endpoint can be referred to as a primary readout, because this assay has produced multiple assay endpoints where this one serves a enzymatic activity function. To generalize the intended target to other relatable targets, this assay endpoint is annotated to the kinase intended target family, where the subfamily is non-receptor tyrosine kinase. […]

Tyrosine-protein kinase ABL1 (Homo sapiens), sequence (P00519 whole entry, looked up): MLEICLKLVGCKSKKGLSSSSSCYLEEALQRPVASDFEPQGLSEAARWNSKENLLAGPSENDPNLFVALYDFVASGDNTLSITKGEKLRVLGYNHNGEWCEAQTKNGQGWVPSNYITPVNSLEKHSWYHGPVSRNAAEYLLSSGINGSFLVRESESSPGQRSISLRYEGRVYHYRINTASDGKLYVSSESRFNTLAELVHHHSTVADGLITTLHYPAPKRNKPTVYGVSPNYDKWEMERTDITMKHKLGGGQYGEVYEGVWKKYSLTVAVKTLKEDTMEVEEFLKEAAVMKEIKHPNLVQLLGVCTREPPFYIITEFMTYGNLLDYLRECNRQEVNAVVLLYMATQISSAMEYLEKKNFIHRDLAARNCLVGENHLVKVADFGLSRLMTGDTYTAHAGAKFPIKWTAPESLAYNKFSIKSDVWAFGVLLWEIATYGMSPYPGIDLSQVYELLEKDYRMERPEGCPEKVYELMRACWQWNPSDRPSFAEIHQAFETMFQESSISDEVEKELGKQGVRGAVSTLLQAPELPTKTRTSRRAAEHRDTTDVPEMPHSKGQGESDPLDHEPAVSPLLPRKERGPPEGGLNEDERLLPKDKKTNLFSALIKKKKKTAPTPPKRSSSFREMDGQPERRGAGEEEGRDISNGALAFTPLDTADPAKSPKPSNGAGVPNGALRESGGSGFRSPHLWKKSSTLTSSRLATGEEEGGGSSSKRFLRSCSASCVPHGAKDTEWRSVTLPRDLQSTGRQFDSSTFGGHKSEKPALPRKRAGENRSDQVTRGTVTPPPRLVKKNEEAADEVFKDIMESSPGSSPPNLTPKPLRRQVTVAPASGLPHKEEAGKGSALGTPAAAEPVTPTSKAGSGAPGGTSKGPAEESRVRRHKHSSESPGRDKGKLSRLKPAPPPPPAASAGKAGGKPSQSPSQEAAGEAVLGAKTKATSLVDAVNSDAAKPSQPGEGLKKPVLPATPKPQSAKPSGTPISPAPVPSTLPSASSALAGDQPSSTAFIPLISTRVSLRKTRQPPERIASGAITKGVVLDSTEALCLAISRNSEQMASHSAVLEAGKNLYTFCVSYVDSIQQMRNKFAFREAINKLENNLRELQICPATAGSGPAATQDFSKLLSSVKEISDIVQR

As to `c1ccc2[nH]c(-c3cscn3)nc2c1`, the outcome was inactive.

As for `O=C(Nc1ccc([N+](=O)[O-])cc1Cl)c1cc(Cl)ccc1O`, the molecule was classed as inactive.
